Source: PubChem BioAssay
The list is not random: actives were taken first. Their share in the collection is about 11%.
FLuc inh: blocks purified firefly luciferase enzyme activity; P08659; purified P. pyralis luciferase, luminescence, biochemical; Potency, µM (series often up to 115 µM), most hits filed as inhibitors; 76,000 compounds, 2.5% hits; AID 1347043; note: nearly all actives have a fitted effect of over 65% in size
Target sequence (P08659 whole entry, looked up): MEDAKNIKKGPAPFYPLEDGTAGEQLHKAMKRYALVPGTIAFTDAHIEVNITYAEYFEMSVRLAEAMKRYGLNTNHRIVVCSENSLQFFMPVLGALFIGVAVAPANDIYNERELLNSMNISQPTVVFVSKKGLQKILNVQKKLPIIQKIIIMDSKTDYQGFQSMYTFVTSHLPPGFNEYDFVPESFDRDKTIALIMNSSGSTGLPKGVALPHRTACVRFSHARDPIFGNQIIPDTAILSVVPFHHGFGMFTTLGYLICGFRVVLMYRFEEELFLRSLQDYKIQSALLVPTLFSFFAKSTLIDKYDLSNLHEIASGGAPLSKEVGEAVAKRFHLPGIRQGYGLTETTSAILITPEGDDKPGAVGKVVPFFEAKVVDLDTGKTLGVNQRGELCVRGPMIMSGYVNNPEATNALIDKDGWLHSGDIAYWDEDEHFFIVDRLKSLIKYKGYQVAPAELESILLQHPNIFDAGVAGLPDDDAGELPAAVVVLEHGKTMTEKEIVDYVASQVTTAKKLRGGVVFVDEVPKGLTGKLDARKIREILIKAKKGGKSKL
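Purified 10nM P. pyralis luciferase with 10uM D-luciferin and 10uM ATP in 50mM Tris acetate pH 7.5, 10mM Mg acetate, 0.01% Tween-20, 0.05% BSA. qHTS titration; luminescence read by CCD imager.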
HEK293 tox: kills HEK 293 cells; HEK 293 viability, ATP luminescence (CellTiter-Glo), 48-72 h; Potency, µM (series often up to 115 µM), for inactives: top-dose activity change, negative = cytotoxicity, most hits filed as inhibitors; 94,000 compounds, 6.6% hits; note: nearly all actives have a fitted effect of over 60% in size
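HEK 293 cells at 250 cells/well were exposed to compounds by pintool transfer for 48 or 72 hr at 37 degree Celsius, 5% CO2. Viability was read as ATP-coupled luminescence with CellTiter-Glo after 10 min at room temperature.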
NIH3T3 tox: cytotoxic compounds in NIH 3T3 cells | 94,000 compounds, 4.3% hits | Potency, µM (top dose mostly 96.7 µM), inactives show top-dose activity change, negative = cytotoxicity, usual class: inhibitors | NIH 3T3 viability, CellTiter-Glo ATP luminescence, 48-72 h; note: nearly all actives have a fitted effect of over 55% in size
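Cytotoxicity was measured by CellTiter-Glo ATP luminescence after 48 or 72 h compound exposure at 37 °C. Mouse NIH 3T3 fibroblasts were seeded at 400 cells/well and dosed by 23 nL pin transfer.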
hNpr1 antagonist: blocks ANP-stimulated signaling of human Npr1 receptor; Potency, µM (series often up to 46.3 µM), for the others: top-dose activity change, negative = inhibition, usual class: inhibitors; HEK293 hNpr1 GloSensor cGMP, ANP-stimulated luminescence; 76,000 compounds, 1.6% hits; P16066; calls by dose curve; note: nearly all actives have a fitted effect of over 60% in size
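HEK293 cells stably expressing human Npr1 and cGMP GloSensor pGS-40F, loaded 2 h with 2% GloSensor reagent, given compound 30 min at room temperature. Luminescence read before and 20 min after 0.1 nM hNppA.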
An asterisk follows results filed as active; i = inactive; ? = inconclusive; / = no result given; ! = a repeat was not active; [ ] = dose if it differs, or a comment. Unless noted, calls come from the whole dose curve; as a rule, active = well fitted curve in the direction sought with a large enough effect; inconclusive = small, poorly fitted or top-dose-only effect, or another doubt; inactive = no such curve, though single readings can be large; an effect the other way counts as inactive or inconclusive. % is set by controls: 0 for no effect and ±100 for the full control effect; potency is the fitted concentration of half-maximal effect.

SMILES	FLuc inh	HEK293 tox	NIH3T3 tox	hNpr1 antagonist
COCCN1C(=O)c2cccn2CC1CNC(=O)CCc1nc2ccccc2s1 (centres undefined)	i	-9%	-3%	-3%
CCc1cccc2c(C(CC(=O)NCCc3ccc(OC)c(OC)c3)c3cccc(OC)c3)c[nH]c12 (centres undefined)	i	25µM*	?	-15%
CC1=C[C@@H](CN2CCN(c3ncccn3)CC2)[C@H](C(C)C)C[C@H]1Cc1nnc(COc2ccc(F)cc2)o1	i	25µM*	40µM*	-25%
COc1ccc(-c2cccc(C(=O)N3CCN(C(C)=O)CC3)c2)nn1	/	-14%	-14%	/
N#Cc1ccc(S(=O)(=O)N2CCCN(S(=O)(=O)c3ccccc3)CCC(=O)NCC2)cc1	i	-6%	-16%	-1%
CN(C)C(=O)c1ccc2cc[nH]c2n1	/	i	i	/
O=C(NCC(F)(F)F)C1CCCCN1Cc1ccc(-c2cccs2)cc1 (centres undefined)	/	-6%	-2%	/
Cc1nn(-c2ccccc2)c2c1C(C)N(CC1CN([S+](=O)([O-])c3cccs3)C1)C2=O (centres undefined)	/	?	-21%	/
Cc1noc(C)c1-c1cc2cc(CO)oc2c(-c2cccc(OC(C)C)c2)n1	i	89µM*	?	-15%[70.6 µM]
COc1cccc(-c2cn3cc(C(=O)NCC4CC4)nc3s2)c1	/	71µM*	?	/
Cc1noc2c(NC3CCC(O)CC3)cc(-c3cccnc3)nc12 (centres undefined)	i	-18%[172 µM]	25µM*	8%[70.6 µM]
O=C(C1CCCN1C(=O)C1CC1)N1CCC(N2Cc3cccn3C2=O)CC1 (centres undefined)	/	-7%	-19%	/
CN(Cc1cccnc1)c1nc2c(c(=O)[nH]1)CCN(Cc1ccccc1)CC2	i	-25%	-29%	3%
CC(C)C(=O)N1Cc2ccccc2CC2(CCCN2C)C1 (centres undefined)	/	-19%[172 µM]	-2%[138 µM]	/
O=C(c1ccccc1F)N1CCC2(CC1)CC(c1cccc(C(F)(F)F)c1)=NO2	/	40µM*	?	/
Cc1nn2c(c1-c1ccccc1C(N)=O)N(C(=O)c1ccccc1)CCC2	i	i	?	0%[70.6 µM]
O=C(C1CCCN1C(=O)NC1CCCC1)N1CCC(N2Cc3cccn3C2=O)CC1 (centres undefined)	/	i	-4%	/
O=C1OCC2(CCN(Cc3c[nH]c4ccccc34)C2)N1Cc1ccccc1 (centres undefined)	i	?	89µM*	-22%[70.6 µM]
COCCC1(NC(=O)c2ccccc2)CCN(C(=O)c2cccc(C)c2)CC1	/	1%	?	/
CN(Cc1cccc(C(F)(F)F)c1)S(=O)(=O)c1cccs1	i	89µM*	?	-20%[70.6 µM]
CC1(C(=O)NCc2cccc(F)c2)COCc2cnc(Nc3ccccc3)nc21 (centres undefined)	i	89µM*	?	-25%[70.6 µM]
C=CCc1ccccc1OCCN(C)Cc1ccc(S(C)(=O)=O)cc1	i	40µM*	?	-13%
CC(=O)NC1(C)CCN(Cc2ccc(-c3ccc(N4CCOCC4)cc3)cc2)C1 (centres undefined)	?	?	?	-14%[70.6 µM]
CC(C)CNc1ccc2c(n1)C(C)(C(=O)N1CCOCC1)CN(Cc1ccccc1)C2 (centres undefined)	i	?	?	-3%[70.6 µM]
COc1ccc(Nc2ccnc(N3CCN(C(=O)c4ccc(C(F)(F)F)cc4)CC3)n2)cc1	/	35µM*	?	/
SMILES	FLuc inh	HEK293 tox	NIH3T3 tox	hNpr1 antagonist
CN(C)c1cccc(NC(=O)Cc2c[nH]c3ncc(-c4cccnc4)cc23)c1	i	?	?	-25%[70.6 µM]
Cn1ncc2c(C(=O)NC3CC3)cc(-c3ccccc3C(F)(F)F)nc21	/	-19%	?	/
COc1ccc2c(c1)C(NC(=O)c1cn(CCN)nn1)CC(C)(C)O2 (centres undefined)	i	i	1%	1%
C=CCNC(=O)[C@@H]1Cc2cn(Cc3ccncc3)c3cccc(c23)[C@H](CC(C)C)N1	i	35µM*	?	-26%[70.6 µM]
O=C(NCc1cccs1)c1csc(N2CCN(c3ccc(F)cc3)CC2)n1	i	32µM*	?	?
CNCCNC(=O)C1CCN(c2nc(-c3ccccc3)nc3c2CCC3)CC1	i	?	?	1%
COCC1CN(C(=O)CCc2c(C)nn(C)c2C)CC12CCNCC2 (centres undefined)	i	-4%	-2%	4%
COc1ccc2c(c1)CN(Cc1ccccc1)C(=O)CCN2CC(O)Cc1ccccc1 (centres undefined)	/	79µM*	?	/
CSCCC(=O)N1CCCC(CCc2ccccc2F)C1 (centres undefined)	i	?	40µM*	-4%
O=C1CO[C@H]2CCN(Cc3c[nH]c4ccccc34)CC[C@@H]2N1Cc1ccccc1	i	?	89µM*	-4%[70.6 µM]
